In the library only some 0.49% were active in any assay of this set; here they are far more common.
CCT chaperon mod – cytosolic chaperonin activity modulation. purified chaperonin ATPase assay, HTRF ADP detection, 30 min. activity change, % (no concentration beside the values), hits read low. 360,000 tested, 0.3% active; in the data active = activity change below about -30%; note: % is set by controls: 0 for no effect and ±100 for the full control effect
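TRiC (40 or 20 nM final, by batch activity) in 30 mM Tris pH 7.4, 100 mM KCl, 5 mM MgCl2, 1 mM DTT was treated with compound at 76 uM single dose, then 10 uM ATP, 30 min at 37 °C. ADP was read by HTRF Transcreener.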
Tb PFK inh-1 – blocks T. brucei phosphofructokinase; O15648; T. brucei PFK, ADP-Glo luminescence; Potency, µM (highest dose often 57.5 µM), for the others: at the highest dose activity, negative = inhibition, actives largely listed as inhibitors; 330,000 tested, 0.17% active; AID 485367;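 note: potency is the fitted concentration of half-maximal effect; 0% = uninhibited 1x PFK enzyme wells and -100% = no-enzyme wells; nearly all actives have a fitted effect of over 60% in size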
Target sequence (O15648 whole entry, looked up): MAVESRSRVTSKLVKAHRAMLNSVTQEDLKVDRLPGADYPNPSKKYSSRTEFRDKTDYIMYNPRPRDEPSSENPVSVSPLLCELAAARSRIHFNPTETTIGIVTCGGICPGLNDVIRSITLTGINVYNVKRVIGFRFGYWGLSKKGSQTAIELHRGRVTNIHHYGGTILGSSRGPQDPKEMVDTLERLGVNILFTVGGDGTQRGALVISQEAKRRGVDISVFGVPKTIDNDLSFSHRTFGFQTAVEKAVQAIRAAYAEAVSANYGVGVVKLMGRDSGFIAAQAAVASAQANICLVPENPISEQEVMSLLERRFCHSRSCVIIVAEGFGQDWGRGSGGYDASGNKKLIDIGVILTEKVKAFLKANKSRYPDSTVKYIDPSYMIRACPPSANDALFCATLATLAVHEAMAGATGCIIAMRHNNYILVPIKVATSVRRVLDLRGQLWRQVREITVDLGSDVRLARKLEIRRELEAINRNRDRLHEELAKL
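PFK 1.25 nM, F6P 0.5 mM, ATP 0.1 mM, 0.1 M TEA pH 8.0, 5 mM MgCl2, 0.01% Tween20, 0.1% BSA; 45 min RT. ADP-Glo readout. qHTS titration up to 57 uM; curves fitted, compounds curve-classed.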
ASM inhibitor – inhibitors of human secretory acid sphingomyelinase; P17405; placental ASM, HMU-PC fluorogenic substrate, 60 min; Potency, µM (highest dose often 57.5 µM), for inactives: at the highest dose activity change, negative = inhibition, actives largely listed as inhibitors; 340,000 tested, 0.006% active; note: potency is the fitted concentration of half-maximal effect
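Human placenta-derived ASM enzyme was preincubated with compound for 10 minutes at room temperature, then given fluorogenic substrate HMU-PC0 (9 uM final) for 60 minutes at 37 °C; a pH 10 stop preceded fluorescence reading at Ex 386/Em 447 nm.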
TCR activator – activators of T cell receptors; primary human leukocytes, anti-CD3, IL-2 HTRF, 48 h; Potency, µM (doses to about 9.22 µM), for inactives: at the top dose activation of IL-2 secretion, most hits filed as activators; 330,000 tested, under 10 active; AID 504894; note: % of control where 0% means no effect
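Human primary leukocytes + a-CD3 beads + cpd, 48 hr; IL-2 in supernatant by HTRF (ex 320nm / em 665nm). No co-stimulatory signal supplied.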
Chronic BCR inh – chronic active BCR signaling inhibition; ABC-DLBCL IkBa-CBG/CBR reporter, luminescence ratio, 4 h; Potency, µM (series often up to 46.1 µM), inactives show top-dose activity change, negative = inhibition, usual class: inhibitors; 340,000 tested, 0.05% active; AID 493014; active = well fitted inhibition curve with a large enough effect in the signal ratio, with a control signal flat, not every such curve was filed as active; inconclusive = small, poorly fitted or top-dose-only effect, or effect the other way, or a change in a side signal; the % refers to the signal ratio;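 note: potency is the fitted concentration of half-maximal effect; plate controls were basal doxycycline-induced cells for no effect and cells given 10 µM MG132 for full effect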
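TMD8 human ABC-DLBCL cells with doxycycline-inducible IκBα–green luciferase fusion and unfused red luciferase, in 0.5% FBS medium; compounds up to 46 uM, 4 h at 37C. Green/red luminescence ratio, filter-overlap corrected, fitted to concentration-response curves.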
TbPFK ATP – Tb phosphofructokinase inhibition, orthogonal luminescence; 1,100 tested, 47% active; Potency, µM (titrated, usually from 57.5 µM), for the others: at the top dose inhibition; AID 504636; Tb PFK enzyme, ATP depletion, Kinase-Glo Plus luminescence; shares compounds with Tb PFK inh-1; calls by dose curve; note: potency is the fitted concentration of half-maximal effect; nearly all actives have a fitted effect of over 60% in size
Tb PFK inh-2 – T. brucei PFK enzyme inhibition, hit validation; shares compounds with Tb PFK inh-1; purified T. brucei PFK, ADP-Glo luminescence, 45 min; Potency, µM (doses to about 57.5 µM), for inactives: at the top dose activity change, negative = inhibition, hits mostly inhibitors; 1,100 tested, 41% active; AID 504637;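 note: potency is the fitted concentration of half-maximal effect; plate controls were full PFK enzyme control for no effect and no enzyme control for full effect; nearly all actives have a fitted effect of over 60% in size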
* = called active by the depositor; [ ] = remark or other dose. Unless noted, calls come from the whole dose curve; as a rule, active = well fitted curve in the direction sought with a large enough effect; inconclusive = small, poorly fitted or top-dose-only effect, or another doubt; inactive = no such curve, though single readings can be large; an effect the other way counts as inactive or inconclusive.

Screening O=C1Nc2ccccc2N(O)N1c1ccc(Cl)c(Cl)c1 returned CCT chaperon mod 0.9, Tb PFK inh-1 10.7µM*, ASM inhibitor -4.3%, TCR activator -9.7%, Chronic BCR inh inconclusive, TbPFK ATP inconclusive and Tb PFK inh-2 -15.3%.
Screening CC1(C)OC(=O)C(=Cc2ccc(-c3ccc(S(N)(=O)=O)cc3)o2)C(=O)O1 returned CCT chaperon mod -1.9, Tb PFK inh-1 inconclusive, ASM inhibitor -3.8%, TCR activator 2.5%, Chronic BCR inh inconclusive, TbPFK ATP 7.2% and Tb PFK inh-2 inconclusive.
For CCN(CC)c1ccc(/C=C2\C(=O)N(c3nnc(C)c(=O)[nH]3)N=C2C)cc1 the results were CCT chaperon mod -0.7, Tb PFK inh-1 inconclusive, ASM inhibitor -4.3%, TCR activator 4.6%, Chronic BCR inh 6.5%, TbPFK ATP inconclusive and Tb PFK inh-2 13.5µM*.
For C[C@]12CC[C@@H](O)CC1=CC(=O)C1C2CC[C@]2(C)C(=O)[C@H](O)CC12 (stereo partly drawn) the results were CCT chaperon mod 1.1.
Screening O=[N+]([O-])c1ccc(CNCCc2ccccc2)cc1 returned CCT chaperon mod -1.8, Tb PFK inh-1 0.3%, ASM inhibitor 1.0%, TCR activator 0.1% and Chronic BCR inh 11.0%.
`Cc1ccc(-n2c(/C=C/c3cc(Br)cs3)nc3ccccc3c2=O)cc1` gave Chronic BCR inh -9.8%.
`CC(=C\C(=O)O)/C(=C\c1cccc2ccccc12)C(=O)O` gave CCT chaperon mod -1.9, Tb PFK inh-1 inconclusive, ASM inhibitor 2.7%, TCR activator 1.6%, Chronic BCR inh inconclusive, TbPFK ATP -1.1% and Tb PFK inh-2 -1.1%.
For CCOC(=O)[C@]12Cc3cc4ccccc4cc3[C@H]1N(Cc1ccccc1)C(=O)c1ccccc12 the results were CCT chaperon mod -1.7.
Cc1ccc(S(=O)(=O)CNC(=S)c2cccc(Cl)c2)cc1 was read as CCT chaperon mod 0.6, Tb PFK inh-1 inconclusive, ASM inhibitor -4.6%, TCR activator -3.3%[46.1 µM], Chronic BCR inh inconclusive, TbPFK ATP inconclusive and Tb PFK inh-2 30.1µM*.
Screening O=C(c1ccc(NC(=S)Nc2ccc(Cl)c(Cl)c2)cc1)N1CCCC1 returned CCT chaperon mod -0.5, Tb PFK inh-1 21.3µM*, ASM inhibitor -5.9%, TCR activator -1.1%[46.1 µM], Chronic BCR inh 1.3%, TbPFK ATP inconclusive and Tb PFK inh-2 inconclusive.
`O=[N+]([O-])c1c(Nc2ccc(O)cc2)cc(Cl)c2nonc12` gave CCT chaperon mod -1.1, Tb PFK inh-1 inconclusive, ASM inhibitor -1.3%, TCR activator -0.9%, Chronic BCR inh inconclusive, TbPFK ATP 7.57µM* and Tb PFK inh-2 inconclusive.
For Cc1ccc(NC(=O)CN(C)C(=O)c2cccc(-n3cccc3)c2)cc1 the results were CCT chaperon mod -3.0, Tb PFK inh-1 inconclusive, ASM inhibitor -4.0%, TCR activator -12.1%, Chronic BCR inh -1.5%, TbPFK ATP inconclusive and Tb PFK inh-2 inconclusive.
For NCCCCCc1nnc(SCc2ccc(Cl)c(Cl)c2)o1 the results were CCT chaperon mod 0.2, Tb PFK inh-1 23.9µM*, ASM inhibitor 3.5%, TCR activator 0.7%, Chronic BCR inh -0.8%, TbPFK ATP 13.5µM* and Tb PFK inh-2 30.1µM*.
N#Cc1sc(NCc2ccccc2)nc1Cl was read as CCT chaperon mod -1.2, Tb PFK inh-1 19µM*, ASM inhibitor -0.3%, TCR activator 4.7%, Chronic BCR inh 12.9%, TbPFK ATP 10.7µM* and Tb PFK inh-2 26.9µM*.
For O=C(NNc1ccccc1[N+](=O)[O-])Nc1ccc(Cl)c(Cl)c1 the results were CCT chaperon mod 0.7, Tb PFK inh-1 12µM*, ASM inhibitor -14.2%, TCR activator 5.3%[46.1 µM], Chronic BCR inh inconclusive, TbPFK ATP inconclusive and Tb PFK inh-2 -15.6%.
`CC(=O)Nc1ccccc1C(=O)OCC(=O)Nc1ncccn1` gave CCT chaperon mod -0.3, Tb PFK inh-1 5.0%, ASM inhibitor -2.3%, TCR activator 1.9% and Chronic BCR inh -6.9%.
COc1ccc2o/c(=N/NC(=O)c3cccs3)c(C(N)=O)cc2c1 was read as CCT chaperon mod -1.4, Tb PFK inh-1 inconclusive, ASM inhibitor -10.6%, TCR activator -0.3%, Chronic BCR inh inconclusive, TbPFK ATP -31.1% and Tb PFK inh-2 inconclusive.
`COc1cc(C(=O)NN=Cc2ccc(N(CCCl)CCCl)cc2)cc(OC)c1OC` gave CCT chaperon mod -0.7, ASM inhibitor 201.8% and TCR activator -0.4%.
`N#CC1c2ccccc2-n2nncc2CN1Cc1cc(Cl)cc(Cl)c1` (stereo not drawn) gave CCT chaperon mod -1.3, ASM inhibitor -2.6% and TCR activator 3.1%.
Cc1ccc(C)c(CN2C(=O)c3ccccc3Sc3ccc(C(=O)N4CCC5(CC4)OCCO5)cc32)c1 was read as Chronic BCR inh 0.3%.
CSCCC(c1nnnn1C(C)(C)C)N1CCC2(CC1)C(=O)NCN2c1ccccc1 (stereo not drawn) was read as CCT chaperon mod 0.6.
O=c1[nH]c2ccccc2n1C1CCN(C(c2cccs2)c2nnnn2-c2ccc3c(c2)OCCO3)CC1 (stereo not drawn) was read as CCT chaperon mod -0.2.
COC1CCC(OC2CC(C3(C)CCC4(CC(O)C(C)C(C(C)/C=C(\C)C(=O)C(C)CC(C)C(=O)O)O4)O3)OC3(OC(C4OC(O)(CO)C(C)CC4C)CC3C)C2C)OC1C (stereo not drawn) was read as CCT chaperon mod -2.1, ASM inhibitor -5.6% and TCR activator 4.6%.
Screening Cc1ccc(C(=O)NCC(=O)OCC(=O)Nc2ccc3[nH]c(=O)[nH]c3c2)cc1 returned CCT chaperon mod -4.2, Tb PFK inh-1 inconclusive, ASM inhibitor 4.8%, TCR activator 1.5%, Chronic BCR inh -0.8%, TbPFK ATP inconclusive and Tb PFK inh-2 inconclusive.
`CC1=NN(C(=O)c2ccoc2C)C(O)(C(F)(F)F)C1` (stereo not drawn) gave CCT chaperon mod -2.0, Tb PFK inh-1 4.2%, ASM inhibitor 2.4%, TCR activator 0.1% and Chronic BCR inh inconclusive.
O=C(Nc1nnc(-c2ccccc2)s1)c1ccccc1O was read as CCT chaperon mod -1.4, Tb PFK inh-1 inconclusive, ASM inhibitor -2.3%, TCR activator 0.9%, Chronic BCR inh inconclusive, TbPFK ATP -27.8% and Tb PFK inh-2 inconclusive.
Screening Cc1cc(Br)cn2c(CC(=O)N3CCCCC3)c(-c3ccc(F)cc3)nc12 returned CCT chaperon mod -8.5.

Screens from PubChem BioAssay.
